Results filed as inconclusive are left out. Active and inactive are the calls of the source. The call rests on the fitted dose curve; tested in HEK293 reporter line.
experiment: qHTS for Inhibitors of the Functional Ribonucleoprotein Complex (vRNP) of Lassa (LASV) Arenavirus: Viability assay - alamar blue signal for LASV Primary Screen (AID 1347083); details: cell viability, alamar blue fluorescence (LASV minigenome counter-screen); series mostly up to 57.5 µM; activity change, negative = reduced viability: at the top concentration; further: nearly all actives have a fitted effect of over 80% in size
On the % scale 0 is the no-effect control and ±100 the full control effect; potency means the concentration at half of the fitted maximal effect.

| Structure (SMILES) | activity change, negative = reduced viability | Potency |
| --- | --- | --- |
| C=C1C[C@@]23CC4C5[C@@]6(C)C[C@H](O)C[C@@]57C2[C@H](O)[C@@H]1[C@H](O)[C@H]3[C@H]7N4C6 | -1.96% (inactive) |  |
| CCOC(=O)/C=C/c1ccccc1 | 24.8% [at 115 µM] (inactive) |  |
| O=C1CCC[C@H]2[C@H]3CCCN4CCCC(=CN12)[C@@H]34 | -8.35% (inactive) |  |
| COc1cc2c(c(OC)c1OC)-c1c(cc3c(c1OC)OCO3)[C@@H](OC(C)=O)[C@H](C)[C@H](C)C2 | 1.82% (inactive) |  |
| C[C@@H](Cc1cc2c(c(C(N)=O)c1)N(CCCO)CC2)NCCOc1ccccc1OCC(F)(F)F | 4.55% (inactive) |  |
| CCCCCCCC/C=C/CCCOC(C)=O | 11.6% [at 115 µM] (inactive) |  |
| CC(=O)OC1c2c(ccc3ccc(=O)oc23)OC(C)(C)C1OC(=O)CC(C)C (centres undefined) | 0.148% (inactive) |  |
| C=C1C[C@H](O[C@@H]2O[C@H](CO)[C@@H](O)[C@H](O)[C@H]2O)[C@@H]2[C@H](OC(=O)[C@H]2C)[C@H]2[C@H](C)[C@@H](O)C[C@@H]12 | -10.9% (inactive) |  |
| N[C@H](C(=O)O)c1ccc(O)c(C(=O)O)c1 | 12.6% (inactive) |  |
| C=C1CCC2C(C)(C)[C@@H](O)CC[C@@]2(C)[C@@H]1COc1ccc2ccc(=O)oc2c1 (some centres undefined) | -18.2% (inactive) |  |
| COc1ccc(C(=O)OC2CC3CCC(C2)[N+]3(C)[O-])cc1OC (centres undefined) | 1.37% (inactive) |  |
| Cc1c(O)c2ccccc2oc1=O | -2.33% (inactive) |  |
| CC(=O)OCC1=C(C(=O)O)N2C(=O)[C@@H](NC(=O)Cc3ccccc3)[C@H]2SC1 | 18% (inactive) |  |
| CCOC(=O)Cc1ccccc1 | -128% [at 115 µM] (inactive) |  |
| COC1CC(C)C(OC)c2cc(O)cc(c2O)NC(=O)C(C)=CC=CC(C)C(OC(N)=O)C(C)=CC(C)C1OC (centres undefined) | 3.25% (inactive) |  |
| COC(=O)c1ccccc1-n1c(C)nc2ccccc2c1=O | 1.01% (inactive) |  |
| C[C@]12CCC3C(CC[C@H]4C[C@H](O)CC[C@]34C)C1C[C@H](O)[C@@H]2O (some centres undefined) | -14.3% (inactive) |  |
| O=Cc1ccc(O)cc1O | 2.53% (inactive) |  |
| CS[C@H]1SC[C@@H]2C(=O)N(C)[C@H](C(C)C)C(=O)OC[C@H](NC(=O)c3cnc4ccccc4n3)C(=O)N[C@H](C)C(=O)N(C)[C@@H]1C(=O)N(C)[C@H](C(C)C)C(=O)OC[C@H](NC(=O)c1cnc3ccccc3n1)C(=O)N[C@H](C)C(=O)N2C |  | 10.9 nM (active) |
| COc1cc(C(=O)OC2CC3CCC2(C)C3(C)C)ccc1OC(C)=O (centres undefined) | 12.6% (inactive) |  |

| Structure (SMILES) | activity change, negative = reduced viability | Potency |
| --- | --- | --- |
| CCCCC[C@H](O)/C=C/[C@H]1OC(O)C[C@H](O)[C@@H]1C/C=C\CC(=O)O (some centres undefined) | 12.3% [at 0.757 µM] (inactive) |  |
| CC1=C2C(=O)OC(c3ccoc3)C2(C)CCC1 (centres undefined) | 0.927% (inactive) |  |
| COc1c2ccc(OCC/C(C)=C/C(=O)C=C(C)C)cc2nc2occc12 | 20.8% (inactive) |  |
| c1ccc2nc(-c3ccc4c(c3)OCO4)ccc2c1 | -0.227% (inactive) |  |
| COc1cc(OC)c2ccc(=O)oc2c1 |  | inactive |
| CC(=O)O | 13.6% (inactive) |  |
| CC(=O)O[C@@H]1[C@H](OC(=O)CC(C)C)c2c(ccc3ccc(=O)oc23)OC1(C)C | -8.85% (inactive) |  |
| Cc1[nH]c(C=C2C(=O)Nc3ccc(S(=O)(=O)Cc4c(Cl)cccc4Cl)cc32)c(C)c1C(=O)N1CCC[C@H]1CN1CCCC1 | -5.34% (inactive) |  |
| CC(=O)Oc1ccc2c(C)cc(=O)oc2c1 | -21.2% (inactive) |  |
| O=C(/C=C/c1ccc(O)cc1)OC[C@H]1O[C@@H](Oc2c(-c3ccc(O)cc3)oc3cc(O)cc(O)c3c2=O)[C@H](O)[C@@H](O)[C@@H]1O | -17.5% [at 24.7 µM] (inactive) |  |
| CC[C@H](C)C(=O)N[C@H]1CCCN1C(=O)/C=C/c1ccccc1 | -1.08% (inactive) |  |
| N#CC(=C1Nc2ccccc2S1)c1ccnc(OCc2ccc(CN3CCOCC3)cc2)n1 |  | 4320 nM (active) |
| COc1cc(C(=O)O[C@@H]2CC3CC[C@]2(C)C3(C)C)ccc1O | 19.9% (inactive) |  |
| Cn1c2ccccc2c2c3c(c4c5ccccc5n(CCC#N)c4c21)CNC3=O |  | 485 nM (active) |
| C[C@]12C=CC(=O)C=C1CC[C@@H]1[C@@H]2[C@@H](O)C[C@@]2(C)[C@@H]1CC[C@]2(O)C(=O)CO | 1.21% (inactive) |  |
| C=CCc1c(OC)ccc2ccc(=O)oc12 | 12.7% (inactive) |  |
| C=CC(C)(CCC=C(C)C)OC(=O)c1ccccc1 (centres undefined) | 6.73% [at 115 µM] (inactive) |  |
| COc1cc2c(=O)c(-c3ccc(O)cc3)coc2cc1OC1OC(CO)C(O)C(O)C1O (centres undefined) | -1.93% (inactive) |  |
| O=c1cc(-c2ccc(O)cc2)oc2c([C@@H]3O[C@H](CO)[C@@H](O)[C@H](O)[C@H]3O)c(O)c([C@@H]3O[C@H](CO)[C@@H](O)[C@H](O)[C@H]3O)c(O)c12 | -2.69% (inactive) |  |

Reference: PubChem BioAssay (NCATS)
